Assay results as given in PubChem BioAssay (EPA / NIEHS).
“And” between values parts separate entries of the source, which are not always exact repeats. Equal values may be shown once. Records with an inconclusive call do not appear. The source holds several records for some structures; these can differ, active in one and inactive in another. The source made the active and inactive calls. The calls were made as follows, unless noted: active = hit-call score of the fitted dose curve at least 0.9, where 1 is the maximum; inconclusive = response in the unintended direction; inactive = score below 0.9.

Experiments:
[1] = ATG_TAL_CIS: Attagene CIS-FACTORIAL HepG2 Assay for human TAL Basal Promoter (AID 2282966; active = hit-call score of the fitted dose curve at least 0.9, where 1 is the maximum; inactive = score below 0.9;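 also: background control endpoint measuring basal TAL promoter reporter mRNA not a specific factor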); details: HepG2 Attagene cis-factorial TAL promoter reporter; actives raise or lower the signal
How it was run: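 RT-PCR plus capillary electrophoresis quantifies reporter mRNA induction in transiently transfected HepG2 cells after 24 h chemical treatment. DMSO serves as negative control and baseline for bidirectional fitting.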

[2] = ATG_TGFb_CIS: Attagene CIS-FACTORIAL HepG2 Assay for human Transforming Growth Factor (TGF) (AID 2282967; active = hit-call score of the fitted dose curve at least 0.9, where 1 is the maximum; inactive = score below 0.9); details: HepG2 Attagene CIS TGFb reporter, mRNA transcription; actives raise or lower the signal
How it was run: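 Cells were dosed for 24 hours, after which total RNA was reverse-transcribed and reporter sequences amplified, labeled and sized by capillary electrophoresis. Activity was fitted in both directions against DMSO.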

[3] = ATG_VDRE_CIS: Attagene CIS-FACTORIAL HepG2 Assay for human Vitamin D Receptor Element (VDRE) (AID 2282968; active = hit-call score of the fitted dose curve at least 0.9, where 1 is the maximum; inactive = score below 0.9); details: HepG2 VDRE cis-reporter transcription, actives raise or lower the signal
How it was run: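 Cell-based multiplexed reporter format in human liver HepG2 cells, 24 h post-dose. Fluorescence from capillary electrophoresis of reporter cDNA gives the signal, with DMSO as negative control and baseline.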

[4] = target: Nuclear receptor subfamily 1 group I member 3 (Homo sapiens) (UniProt Q14994); experiment: ATG_CAR_TRANS: Attagene TRANS-FACTORIAL HepG2 Assay for human Constitutive Androstane Receptor (CAR) (AID 2282969); details: HepG2 Attagene TRANS-FACTORIAL CAR reporter;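 also: activators raise reporter mRNA above DMSO so AC50 marks induction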
Nuclear receptor subfamily 1 group I member 3 (Homo sapiens), sequence (Q14994 whole entry, looked up, the tested form may be a part): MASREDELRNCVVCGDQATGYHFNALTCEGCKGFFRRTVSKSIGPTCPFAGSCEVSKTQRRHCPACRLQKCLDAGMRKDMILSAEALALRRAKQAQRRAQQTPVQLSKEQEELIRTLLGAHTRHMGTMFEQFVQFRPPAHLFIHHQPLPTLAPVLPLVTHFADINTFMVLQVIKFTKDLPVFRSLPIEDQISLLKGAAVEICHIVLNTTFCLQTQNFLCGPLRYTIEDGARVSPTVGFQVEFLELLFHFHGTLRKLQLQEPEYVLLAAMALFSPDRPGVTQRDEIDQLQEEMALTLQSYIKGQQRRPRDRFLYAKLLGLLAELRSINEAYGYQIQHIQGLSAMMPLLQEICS
How it was run: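 HepG2 cells transiently transfected with GAL4-UAS reporter units; TRANS format reads activity of exogenous chimeric NR-Gal4 protein. After 24 h dosing, reporter mRNA quantified by RT-PCR, 6-FAM labelling and capillary electrophoresis; gain of signal fitted against DMSO.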

[5] = target: X-box-binding protein 1 (Homo sapiens) (UniProt P17861); experiment: ATG_Xbp1_CIS: Attagene CIS-FACTORIAL HepG2 Assay for human X-box Binding Protein 1 (XBP1) (AID 2282972; active = hit-call score of the fitted dose curve at least 0.9, where 1 is the maximum; inactive = score below 0.9); details: HepG2 XBP1 cis-element reporter, Attagene multiplex; actives raise or lower the signal
X-box-binding protein 1 (Homo sapiens), sequence (P17861 whole entry, looked up): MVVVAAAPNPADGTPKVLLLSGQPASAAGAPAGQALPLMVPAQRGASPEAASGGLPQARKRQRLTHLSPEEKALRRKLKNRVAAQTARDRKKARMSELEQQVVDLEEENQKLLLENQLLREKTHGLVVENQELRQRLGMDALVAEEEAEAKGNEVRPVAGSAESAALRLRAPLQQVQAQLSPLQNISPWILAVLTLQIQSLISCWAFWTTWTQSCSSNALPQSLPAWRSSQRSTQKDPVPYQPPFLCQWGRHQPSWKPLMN
How it was run: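 HepG2, transient MRTU transfection (cis-promoter driven), 24 h compound exposure. Total RNA → oligo(dT) RT → PCR → 6-FAM labeling → HpaI cut → CE. Bidirectional fit vs DMSO.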

[6] = ATG_GAL4_TRANS: Attagene TRANS-FACTORIAL HepG2 Assay for GAL4 (Internal Marker) (AID 2282976); details: HepG2 Attagene TRANS GAL4 internal marker reporter
How it was run: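 In transfected human HepG2 liver cells dosed 24 h, GAL4 reporter mRNA serves as a baseline marker. Detection by RT-PCR with fluorescent capillary electrophoresis, activity fitted upward relative to DMSO.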

[7] = ATG_M_06_TRANS: Attagene TRANS-FACTORIAL HepG2 Assay for M06 Transcription Factor (Internal Marker) (AID 2282983); details: HepG2 Attagene TRANS M06 internal marker reporter
How it was run: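 Cells: HepG2, transient multi-reporter transfection. Exposure: 24 h. Detection: RT-PCR, 6-FAM labelling, HpaI digestion (2 h, 37 °C), capillary electrophoresis. Baseline: DMSO.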

[8] = ATG_M_32_TRANS: Attagene TRANS-FACTORIAL HepG2 Assay for M32 Transcription Factor (Internal Marker) (AID 2282984); details: HepG2 Attagene TRANS M32 internal marker reporter
How it was run: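 Capillary electrophoresis of 6-FAM-labelled reporter fragments gives the signal; data fitted for gain over DMSO negative control. Source: HepG2 cells bearing transient multiple reporter transcription units, 24 h exposure.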

[9] = target: Transcriptional activator Myb (Homo sapiens) (UniProt P10242); experiment: ATG_Myb_CIS: Attagene CIS-FACTORIAL HepG2 Assay for human Myeloblastosis (Myb) Proto-Oncogene Transcription Factor (AID 2282986; active = hit-call score of the fitted dose curve at least 0.9, where 1 is the maximum; inactive = score below 0.9); details: HepG2 Attagene CIS-FACTORIAL Myb reporter transcription; actives raise or lower the signal
Transcriptional activator Myb (Homo sapiens), sequence (P10242 whole entry, looked up): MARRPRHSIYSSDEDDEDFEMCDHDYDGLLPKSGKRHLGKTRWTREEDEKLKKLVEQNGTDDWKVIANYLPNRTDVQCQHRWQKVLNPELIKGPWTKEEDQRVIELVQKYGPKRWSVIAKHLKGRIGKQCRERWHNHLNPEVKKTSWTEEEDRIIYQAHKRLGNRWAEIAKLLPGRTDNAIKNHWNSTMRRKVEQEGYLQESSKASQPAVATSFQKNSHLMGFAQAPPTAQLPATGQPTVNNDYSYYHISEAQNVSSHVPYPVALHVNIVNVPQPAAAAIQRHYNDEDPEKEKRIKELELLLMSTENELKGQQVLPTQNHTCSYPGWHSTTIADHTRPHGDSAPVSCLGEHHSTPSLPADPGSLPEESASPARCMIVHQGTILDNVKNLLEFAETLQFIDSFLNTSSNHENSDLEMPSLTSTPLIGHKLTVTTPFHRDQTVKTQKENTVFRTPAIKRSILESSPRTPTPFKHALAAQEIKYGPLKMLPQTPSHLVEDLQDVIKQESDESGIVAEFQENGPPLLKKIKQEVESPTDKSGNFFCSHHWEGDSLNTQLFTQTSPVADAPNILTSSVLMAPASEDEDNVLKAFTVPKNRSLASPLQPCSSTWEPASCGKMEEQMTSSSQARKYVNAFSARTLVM
How it was run: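 Endogenous transcription factor activity at a Myb-responsive cis element is reported in human liver HepG2 cells after 24 h chemical treatment. Reporter mRNA is detected by RT-PCR and capillary electrophoresis fluorescence, with DMSO as baseline.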

[10] = ATG_M_19_TRANS: Attagene TRANS-FACTORIAL HepG2 Assay for M19 Transcription Factor (Internal Marker) (AID 2282974); details: HepG2 Attagene TRANS-FACTORIAL M19 internal marker reporter
How it was run: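 After transfection of HepG2 with GAL4-UAS-driven reporter constructs, cells are dosed for 24 h. Total RNA is reverse-transcribed, reporter sequences PCR-amplified and labelled, then HpaI-digested and sized by capillary electrophoresis.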

[11] = target: Glucocorticoid receptor (Homo sapiens) (UniProt P04150); experiment: ATG_GR_TRANS: Attagene TRANS-FACTORIAL HepG2 Assay for human Glucocorticoid Receptor (GR) (AID 2282978); details: HepG2 Attagene TRANS GR reporter, mRNA transcription;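 also: activators score as hits since higher reporter transcript over DMSO is fitted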
Glucocorticoid receptor (Homo sapiens), sequence (P04150 whole entry, looked up): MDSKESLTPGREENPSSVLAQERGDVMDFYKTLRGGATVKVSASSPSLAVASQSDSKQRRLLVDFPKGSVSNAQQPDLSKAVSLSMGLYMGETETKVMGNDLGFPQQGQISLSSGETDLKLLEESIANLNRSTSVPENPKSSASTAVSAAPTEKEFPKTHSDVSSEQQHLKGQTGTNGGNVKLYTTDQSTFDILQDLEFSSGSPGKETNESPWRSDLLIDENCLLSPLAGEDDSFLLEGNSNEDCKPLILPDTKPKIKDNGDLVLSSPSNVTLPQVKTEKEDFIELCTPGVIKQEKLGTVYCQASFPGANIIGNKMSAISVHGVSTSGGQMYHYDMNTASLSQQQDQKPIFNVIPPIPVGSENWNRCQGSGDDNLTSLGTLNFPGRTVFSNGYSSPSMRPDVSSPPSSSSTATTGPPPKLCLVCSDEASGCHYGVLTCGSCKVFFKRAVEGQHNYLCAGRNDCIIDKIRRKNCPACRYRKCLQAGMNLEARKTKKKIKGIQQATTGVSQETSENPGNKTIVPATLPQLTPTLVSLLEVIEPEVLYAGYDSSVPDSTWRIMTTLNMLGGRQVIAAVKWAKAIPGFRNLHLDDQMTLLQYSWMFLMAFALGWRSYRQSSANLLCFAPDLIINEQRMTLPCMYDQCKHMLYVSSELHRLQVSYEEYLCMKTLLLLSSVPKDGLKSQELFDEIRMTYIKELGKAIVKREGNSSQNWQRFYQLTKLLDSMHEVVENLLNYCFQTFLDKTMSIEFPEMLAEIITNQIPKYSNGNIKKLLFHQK
How it was run: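 Multiplexed TRANS reporter system, HepG2; 24 h exposure; RNA → oligo(dT) RT → reporter-specific PCR → 6-FAM primer extension → HpaI cut → CE fluorescence. Gain-of-signal vs DMSO.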

[12] = target: Bile acid receptor (Homo sapiens) (UniProt Q96RI1); experiment: ATG_FXR_TRANS: Attagene TRANS-FACTORIAL HepG2 Assay for Farnesoid X Receptor (FXR) (AID 2282979); details: HepG2 Attagene TRANS FXR-GAL4 reporter transcription;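 also: hits raise reporter mRNA above DMSO so AC50 marks FXR activation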
Bile acid receptor (Homo sapiens), sequence (Q96RI1 whole entry, looked up, the tested form may be a part): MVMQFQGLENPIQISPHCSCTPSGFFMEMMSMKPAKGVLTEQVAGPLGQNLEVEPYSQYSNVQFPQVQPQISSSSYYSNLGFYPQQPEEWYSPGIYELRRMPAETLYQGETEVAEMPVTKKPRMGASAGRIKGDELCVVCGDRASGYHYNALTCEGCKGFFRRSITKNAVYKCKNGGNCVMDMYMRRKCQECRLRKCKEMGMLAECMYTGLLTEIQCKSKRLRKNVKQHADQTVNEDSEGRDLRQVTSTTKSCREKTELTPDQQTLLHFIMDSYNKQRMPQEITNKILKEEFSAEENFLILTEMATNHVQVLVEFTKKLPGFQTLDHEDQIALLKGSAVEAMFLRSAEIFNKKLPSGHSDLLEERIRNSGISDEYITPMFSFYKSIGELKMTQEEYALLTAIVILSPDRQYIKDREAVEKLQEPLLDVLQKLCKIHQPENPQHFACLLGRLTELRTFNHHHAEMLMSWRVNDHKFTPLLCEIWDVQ
How it was run: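 Reporter transcripts from transfected HepG2 cells were measured 24 h after dosing, using RT-PCR with capillary electrophoresis of 6-FAM-labelled fragments. The read-out reflects activity of exogenous FXR-Gal4 chimera on GAL4-UAS units, with induction relative to DMSO.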

[13] = target: Oxysterols receptor LXR-beta (Homo sapiens) (UniProt P55055); experiment: ATG_LXRb_TRANS: Attagene TRANS-FACTORIAL HepG2 Assay for human Liver X Receptor beta (LXRb) (AID 2282981); details: HepG2 Attagene TRANS GAL4-LXRb reporter, mRNA
Oxysterols receptor LXR-beta (Homo sapiens), sequence (P55055 whole entry, looked up, the tested form may be a part): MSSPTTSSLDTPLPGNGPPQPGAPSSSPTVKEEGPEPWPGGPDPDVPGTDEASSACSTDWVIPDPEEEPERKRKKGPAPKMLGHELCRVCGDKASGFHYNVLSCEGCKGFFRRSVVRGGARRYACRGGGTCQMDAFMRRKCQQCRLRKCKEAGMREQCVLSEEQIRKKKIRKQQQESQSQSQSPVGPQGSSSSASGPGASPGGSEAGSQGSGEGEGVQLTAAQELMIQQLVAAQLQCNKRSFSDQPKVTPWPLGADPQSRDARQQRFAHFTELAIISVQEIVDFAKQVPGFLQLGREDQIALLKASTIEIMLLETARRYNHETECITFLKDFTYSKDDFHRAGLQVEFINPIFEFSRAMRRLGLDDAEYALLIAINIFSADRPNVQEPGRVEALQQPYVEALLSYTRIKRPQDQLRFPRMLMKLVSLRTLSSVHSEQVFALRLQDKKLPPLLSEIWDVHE
How it was run: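 Gain-of-signal mRNA reporter endpoint, DMSO as negative control. Transiently transfected HepG2 cells carrying the NR-Gal4 chimera and GAL4-UAS reporter units were treated 24 h; transcripts quantified by RT-PCR and capillary electrophoresis fluorescence.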

[14] = target: Hepatocyte nuclear factor 4-alpha (Homo sapiens) (UniProt P41235); experiment: ATG_HNF4a_TRANS: Attagene TRANS-FACTORIAL HepG2 Assay for human Hepatocyte Nuclear Factor 4 alpha (HNF4a) (AID 2282982); details: HepG2 HNF4a transactivation reporter, mRNA readout
Hepatocyte nuclear factor 4-alpha (Homo sapiens), sequence (P41235 whole entry, looked up, the tested form may be a part): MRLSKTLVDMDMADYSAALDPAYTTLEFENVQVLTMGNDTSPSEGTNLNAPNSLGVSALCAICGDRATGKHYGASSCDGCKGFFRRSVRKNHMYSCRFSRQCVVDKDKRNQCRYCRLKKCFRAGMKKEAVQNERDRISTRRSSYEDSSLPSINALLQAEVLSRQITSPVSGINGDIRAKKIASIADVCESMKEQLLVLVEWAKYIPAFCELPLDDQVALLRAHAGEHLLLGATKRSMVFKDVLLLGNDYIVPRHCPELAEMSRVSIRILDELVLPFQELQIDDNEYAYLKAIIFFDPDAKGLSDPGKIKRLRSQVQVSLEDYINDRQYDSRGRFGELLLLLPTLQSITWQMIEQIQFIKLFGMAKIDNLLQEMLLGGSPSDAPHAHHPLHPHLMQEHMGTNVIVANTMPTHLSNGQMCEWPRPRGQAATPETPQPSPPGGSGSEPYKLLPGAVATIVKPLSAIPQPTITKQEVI
How it was run: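 Gain-of-signal mRNA induction, relative to DMSO vehicle, was read after 24 h compound treatment of HepG2 cells bearing transfected GAL4-UAS reporters. Detection used RT-PCR, 6-FAM primer extension and capillary electrophoresis.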

[15] = target: Nuclear receptor subfamily 4 group A member 2 (Homo sapiens) (UniProt P43354); experiment: ATG_NURR1_TRANS: Attagene TRANS-FACTORIAL HepG2 Assay for human Nuclear Receptor Related Protein 1 (NURR1) (AID 2282985); details: HepG2 Attagene TRANS reporter, mRNA readout
Nuclear receptor subfamily 4 group A member 2 (Homo sapiens), sequence (P43354 whole entry, looked up): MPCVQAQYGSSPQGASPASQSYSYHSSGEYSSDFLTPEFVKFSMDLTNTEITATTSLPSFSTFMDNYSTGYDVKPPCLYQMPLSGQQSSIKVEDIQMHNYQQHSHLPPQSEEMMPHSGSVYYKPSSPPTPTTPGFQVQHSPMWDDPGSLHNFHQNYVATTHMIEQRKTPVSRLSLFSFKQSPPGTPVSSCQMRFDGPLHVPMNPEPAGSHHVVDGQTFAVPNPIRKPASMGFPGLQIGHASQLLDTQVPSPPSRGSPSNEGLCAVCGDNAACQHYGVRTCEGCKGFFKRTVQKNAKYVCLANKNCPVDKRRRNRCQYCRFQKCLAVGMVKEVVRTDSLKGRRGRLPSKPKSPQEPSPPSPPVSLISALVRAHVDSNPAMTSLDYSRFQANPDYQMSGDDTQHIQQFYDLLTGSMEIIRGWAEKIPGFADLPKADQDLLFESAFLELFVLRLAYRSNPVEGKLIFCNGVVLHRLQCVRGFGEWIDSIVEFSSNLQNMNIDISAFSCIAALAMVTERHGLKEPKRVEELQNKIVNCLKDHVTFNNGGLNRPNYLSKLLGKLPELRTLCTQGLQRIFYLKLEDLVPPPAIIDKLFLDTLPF
How it was run: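 HepG2 / transient MRTU transfection / 24 h compound exposure / RT-PCR + CE fluorescence of reporter mRNA / gain-of-signal vs DMSO.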

[16] = target: Estrogen receptor (Homo sapiens) (UniProt P03372); experiment: ATG_ERa_TRANS: Attagene TRANS-FACTORIAL HepG2 Assay for human Estrogen Receptor alpha (ERa) (AID 2282970); details: HepG2 Attagene TRANS ERa GAL4 reporter, mRNA
Estrogen receptor (Homo sapiens), sequence (P03372 whole entry, looked up, the tested form may be a part): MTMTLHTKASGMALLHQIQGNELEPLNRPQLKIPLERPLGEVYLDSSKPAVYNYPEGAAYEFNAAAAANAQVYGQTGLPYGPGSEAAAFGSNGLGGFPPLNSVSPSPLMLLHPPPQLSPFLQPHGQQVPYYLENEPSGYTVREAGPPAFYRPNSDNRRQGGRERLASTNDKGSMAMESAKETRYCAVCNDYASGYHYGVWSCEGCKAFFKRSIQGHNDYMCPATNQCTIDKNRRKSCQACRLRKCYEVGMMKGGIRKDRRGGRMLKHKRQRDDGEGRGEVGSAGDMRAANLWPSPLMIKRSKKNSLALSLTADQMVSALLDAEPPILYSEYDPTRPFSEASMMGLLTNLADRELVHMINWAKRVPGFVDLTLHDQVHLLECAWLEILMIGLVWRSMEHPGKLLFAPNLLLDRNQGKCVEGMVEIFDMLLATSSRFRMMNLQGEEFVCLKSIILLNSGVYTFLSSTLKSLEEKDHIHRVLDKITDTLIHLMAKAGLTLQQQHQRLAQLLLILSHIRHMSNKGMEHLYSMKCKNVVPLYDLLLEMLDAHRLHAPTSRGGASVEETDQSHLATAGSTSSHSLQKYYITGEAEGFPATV
How it was run: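 Cells: HepG2, transiently transfected. Construct: GAL4-UAS reporter units regulated by exogenous NR-Gal4 chimeras. Time: 24 h. Detection: reporter mRNA by RT-PCR, capillary electrophoresis, fluorescence. Baseline: DMSO, upward fitting.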

[17] = target: Androgen receptor (Homo sapiens) (UniProt P10275); experiment: ATG_AR_TRANS: Attagene TRANS-FACTORIAL HepG2 Assay for human Androgen Receptor (AR) (AID 2282973); details: HepG2 Attagene TRANS-FACTORIAL AR reporter transcription
How it was run: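 Transcriptional activity of an exogenous AR–Gal4 fusion read as GAL4-UAS reporter transcript levels in transfected human HepG2 cells after 24 h dosing. Detection via RT-PCR, 6-FAM labelling, HpaI digest and capillary electrophoresis; increase over DMSO baseline.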

[18] = target: Steroid hormone receptor ERR1 (Homo sapiens) (UniProt P11474); experiment: ATG_ERRa_TRANS: Attagene TRANS-FACTORIAL HepG2 Assay for human Estrogen-Related Receptor alpha (ERRa) (AID 2282971); details: HepG2 Attagene TRANS reporter, ERRa transactivation
How it was run: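 Reporter transcripts from ERRa-Gal4 chimera activity measured in transiently transfected human HepG2 cells 24 hours after dosing, using RT-PCR with 6-FAM primer extension, HpaI digestion and capillary electrophoresis; DMSO is baseline.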

[19] = target: Estrogen-related receptor gamma (Homo sapiens) (UniProt P62508); experiment: ATG_ERRg_TRANS: Attagene TRANS-FACTORIAL HepG2 Assay for human Estrogen-Related Receptor gamma (ERRg) (AID 2282977); details: HepG2 Attagene TRANS reporter, ERRg transactivation;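 also: hits increase reporter signal over DMSO so potencies reflect activators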
How it was run: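 Transient HepG2 transfectants, 24 h compound exposure, GAL4-UAS reporter mRNA by RT-PCR/6-FAM labelling/capillary electrophoresis; positive direction vs DMSO.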

[20] = ATG_Hpa5_TRANS: Attagene TRANS-FACTORIAL HepG2 Assay for human GAL4-Hpa5 Hepatocyte Transcription Factor Basal Promoter (AID 2282975); details: HepG2 Attagene GAL4-Hpa5 transcription reporter;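 also: hits are increases in reporter mRNA over DMSO baseline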
How it was run: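 Basal-promoter GAL4 background control within the HepG2 trans-factorial panel of transiently transfected reporter units. Reporter mRNA is measured 24 h after dosing by RT-PCR and capillary electrophoresis, fitted for gain of signal versus DMSO.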

Measured: AC50

Cc1ccccc1[N+](=O)[O-]
inactive: [1] | [2] | [3] | [4] | [5] | [6] | [7] | [8] | [9]

C[C@]12CCC(=O)C=C1CC[C@@H]1[C@@H]2CC[C@@]2(C)[C@H]1CC[C@]2(C)O
active: [3] 18.2 µM
inactive: [1] | [2] | [3] | [4] | [5] | [10] | [6] | [11] | [12] | [13] | [14] | [7] | [8] | [15] | [9]

COc1ccc(O)c(C(C)(C)C)c1
inactive: [1] | [2] | [4] | [11] | [12] | [7] | [8] | [9]
active: [3] 58.7 µM | [16] 31.5 µM

Oc1c(Cl)c(Cl)c(Cl)c(Cl)c1Cl
inactive: [1] | [2] | [4] | [16] | [11] | [12] | [13] | [14] | [7] | [8] | [15] | [9]
active: [1] 26.4 µM | [2] 13.2 µM | [3] 25.5 µM and 8.06 µM and 8.47 µM

CC1=C2C[C@H]3[C@@H](CC=C4C[C@@H](O)CC[C@@]43C)[C@@H]2CC[C@]12O[C@@H]1C[C@H](C)CN[C@H]1[C@H]2C
inactive: [1] | [2] | [3] | [16] | [6] | [11] | [12] | [7] | [8] | [9]

Cc1cccc([N+](=O)[O-])c1
inactive: [1] | [2] | [3] | [16] | [5] | [7] | [9]

NS(=O)(=O)C(F)(F)C(F)(F)C(F)(F)C(F)(F)C(F)(F)C(F)(F)C(F)(F)C(F)(F)F
active: [16] 25.8 µM and 7.34 µM and 5.15 µM
not listed: [3] | [5] | [6] | [17] | [18] | [19] | [20]
inactive: all other assays above

O=C(NC(=O)c1c(F)cccc1F)Nc1cc(Cl)c(OC(F)(F)C(F)F)c(Cl)c1
inactive: [1] | [2] | [4] | [16] | [17] | [6] | [7] | [9]

C=CC(N)=O
active: [3] 100 µM
not listed: [4] | [10] | [11] | [12] | [16] | [17] | [20]
inactive: all other assays above

CCOCCOC(C)=O
inactive: [1] | [2] | [3] | [5] | [7] | [15] | [9]

Cc1cccc(C)c1N
inactive: [1] | [2] | [5] | [6] | [11] | [12] | [14] | [7] | [9]

O=NN(c1ccccc1)c1ccccc1
active: [16] 23.6 µM
inactive: [1] | [2] | [12] | [7] | [9]

Clc1ccc(C(Cl)(Cl)Cl)cc1
inactive: [1] | [2] | [18] | [6] | [11] | [13] | [7] | [8] | [9]

C1CC2OC2CC1C1CO1 (configuration not stated)
inactive: [1] | [2] | [3] | [10] | [12] | [8] | [9]

C=CC(=O)NCNC(=O)C=C
inactive: [1] | [2] | [3] | [17] | [13] | [7] | [15] | [9]

CN(C)c1nc(=O)n(C2CCCCC2)c(=O)n1C
inactive: [1] | [2] | [3] | [16] | [20] | [13] | [7] | [9]

CCCN(CCC)N=O
inactive: [1] | [2] | [3] | [16] | [6] | [13] | [7] | [8] | [9]

O=C(N[C@H]1CN2CCC1CC2)c1cc2ccoc2cn1
inactive: [1] | [2] | [3] | [16] | [11] | [13] | [14] | [7] | [8] | [9]

O=S(=O)(O)C(F)(F)C(F)(F)C(F)(F)C(F)(F)F
not listed: [4] | [5] | [12] | [16] | [17] | [18] | [20]
inactive: all other assays above
